Screen size: about 330,000 compounds; about 660 (0.2%) were called active.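 Rule for the calls: active = inhibition of at least 40% at 10 µM in the primary screen; inactive = the rest.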 Shown is part of a subset that was picked to be rich in actives.

The subject of the assay is intestinal alkaline phosphatase [Mus musculus]. As to the kind of experiment: inhibitors of mouse IAP, primary screen, biochemical, luminescence, uHTS (AID 2806).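 Note: plate controls were DMSO with enzyme for no effect and no enzyme wells for full effect.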 As to conditions: purified mouse IAP, CDP-Star luminescence, 30 min; at 10 µM; hits give high values.
`COc1cccc2[nH]c(C(=O)NCCc3ccccc3)cc12`: the inhibition is -19.5% (inactive).

Regarding `O=C(COC(=O)c1cnccn1)Nc1ccc(Cl)cc1C(F)(F)F`, the inhibition is 4.7% (inactive). The result for `CC(=O)c1sc(N/N=C\c2ccc(C)cc2)nc1C` reads 10.3% (inactive); that for `CCOC(=O)c1cc(-c2ccccc2C)n(Cc2cc(C)no2)n1`, -6.2% (inactive); that for `CC1=C(C)C(=O)OC(C(C)C2CCC3C4CC=C5CC(OC6OC(COC7OC(CO)C(O)C(O)C7O)C(O)C(O)C6O)CC(O)C5(C)C4CCC23C)C1` (stereo unspecified), 9.3% (inactive).

`COc1ccc(CNC(=O)C2CC(c3ccc(C(F)(F)F)cc3)=NO2)cc1` (stereo unspecified): the inhibition is 41.4% (active). In the case of `C=CCN1CC(C)/C(=N\O)CC1C` (stereo unspecified), the inhibition was 0.1% (inactive). The result for `COc1cccc(C(=O)OCc2cc(=O)oc3c(C)c(C)ccc23)c1OC` reads 8.2% (inactive). On to `Cc1ccc(S(=O)(=O)N2CCN(CC(=O)N/N=C/c3cc([N+](=O)[O-])ccc3Cl)CC2)cc1`, for which the inhibition is 14.9% (inactive). The result for `CC(=O)Nc1ccc(C(=O)/C=C/c2ccc[nH]2)cc1` reads 1.1% (inactive); that for `NC(=O)c1ccsc1NC(=O)c1ccco1`, 0.1% (inactive). For the compound `O=C(O)c1ccccc1OCc1ccccc1Cl`, the inhibition was 6.6% (inactive). The result for `COC(=O)c1ccc(S(=O)(=O)c2ccc(C(=O)OC)s2)s1` reads 7.9% (inactive); that for `O=c1c(F)cn(C2CCCO2)c(=O)n1Cc1ccccc1Cl` (stereo unspecified), -1.3% (inactive); that for `Cc1ccc(N2C(=O)c3ccccc3C2(O)c2ncc[nH]2)cc1` (stereo unspecified), -9% (inactive). As to `Cc1nn(C)c(C(=O)NNC(=S)NC2CCCCC2)c1Cl`, the inhibition is 16.2% (inactive).

For `O=C(NCc1cc(C(F)(F)F)cc(C(F)(F)F)c1)C1CC(c2cccc(F)c2)=NO1` (stereo unspecified), the inhibition is -2.8% (inactive).

On to `COc1ccc(N2CCN(S(=O)(=O)c3cc4c5c(c3)C(C)C(=O)N5CCC4)CC2)cc1` (stereo unspecified), for which the inhibition is -7.1% (inactive). The result for `CC(C)(C)NC(=O)NC(=O)COC(=O)Cn1c(C(F)(F)F)nc2ccccc21` reads 3.3% (inactive); that for `C[C@H]1CN([C@@H](C)CO)C(=O)Cc2cc(NC(=O)Cc3ccccc3)ccc2O[C@H]1CN(C)S(=O)(=O)c1cccs1`, -5.4% (inactive); that for `O=C(CNS(=O)(=O)c1ccc2c(c1)OCCCO2)N1CCN(c2ccc(F)cc2)CC1`, -6.2% (inactive). For the compound `CC(=O)Nc1ccc(NC(=O)C(NS(=O)(=O)c2ccc3c(c2)OCCO3)C(C)C)cc1` (stereo unspecified), the inhibition is 3.4% (inactive). The result for `O=[N+]([O-])c1cc(Cl)cc(/C=N/NC(=S)Nc2cc(S(=O)(=O)N3CCOCC3)ccc2Cl)c1O` reads 40.5% (active); that for `O=C(CCCN=C1NS(=O)(=O)c2ccccc21)OCC(=O)c1ccc(F)c(F)c1`, -12.2% (inactive); that for `Cc1ccc(S(=O)(=O)NCCSC(C)(C)C)cc1`, -3.9% (inactive). Consider `O=C(COc1ccccc1[N+](=O)[O-])N/N=C/c1ccc[nH]1`, for which the inhibition is 9.7% (inactive). On to `Cc1n[nH]c(=O)c2c(NC(=O)CSc3ccccc3F)oc(C)c12`, for which the inhibition is -5.6% (inactive).

For the compound `O=C(c1cc2ccccc2o1)N1CCN(S(=O)(=O)c2ccc(Cl)s2)CC1`, the inhibition was -5.4% (inactive). The result for `CCn1c(C)c(C)c2cc(C(=O)N3CCN(c4cccc(C)c4C)CC3)ccc21` reads 1.5% (inactive); that for `O=c1ccc2c(-c3ccccc3S(=O)(=O)O)c3ccc(O)c(O)c3oc-2c1O`, 64.9% (active). The result for `CN(C(=O)CSc1nnc(N)s1)c1c(N)n(Cc2ccccc2)c(=O)[nH]c1=O` reads 3.6% (inactive); that for `Cc1ccccc1C(OCCN(C)C)C1CCCCC1` (stereo unspecified), -6% (inactive); that for `COc1ccc(NC(=O)CSc2nnc(C3CC3)n2C)cc1S(=O)(=O)N1CCCCC1`, -4.3% (inactive). The result for `Cc1ccc(Cc2cnc(N)s2)o1` reads 50.5% (active); that for `CC(C)Oc1ccc(CCc2nnc(SCC(=O)O)n2-c2ccccc2)cc1`, 3.2% (inactive). On to `CCc1nnc(SCc2cccc(F)c2)nc1CC`, for which the inhibition is 4.4% (inactive). For `CC(=O)c1c(C)[nH]c(C(=O)NCc2ccc(C)cc2)c1C`, the inhibition was -23.4% (inactive). Take `CCCCC(=O)Nc1ccc2c(c1)C(=O)NC2=O`: the inhibition is 7% (inactive). The result for `COc1cc(CN2CCNC(=O)C2CC(=O)NCCc2ncccc2C)cc(OC)c1` (stereo unspecified) reads 5.5% (inactive); that for `COc1ccc(OC)c(Nc2nc(-c3ccc(O)c(O)c3)cs2)c1`, 68.7% (active). The result for `Cn1cnc([N+](=O)[O-])c1Sc1n[nH]c(N)n1` reads 7.9% (inactive). The result for `S=C(NCc1ccco1)NCc1ccccc1Cl` reads -1% (inactive); that for `O=C(CCCN1C(=O)/C(=C\c2ccco2)SC1=S)Nc1cccc2ccccc12`, 47.9% (active); that for `Cc1cc(C)c(S(=O)(=O)NCCCN2CCOCC2)cc1Br`, 6.6% (inactive). `Cc1ccc(C)c(NC(=O)CSc2nc3c(oc4ccccc43)c(=O)n2-c2ccccc2)c1`: the inhibition is 2.2% (inactive). The result for `COc1ccc(CNC(=O)C2CCCC2)cc1` reads 4.3% (inactive). Take `COc1cc(/C=N/NC(=O)CCc2n[nH]c(=O)[nH]c2=O)ccc1O`: the inhibition was -0.9% (inactive).

`Nc1ccc2nc3c(=O)[nH]c(=S)[nH]c3nc2c1`: the inhibition is 70.9% (active). The result for `CCC(=O)Nc1ccc(-c2ccc(N3CCCCC3)nn2)cc1` reads 6.7% (inactive); that for `O=S(=O)(NCc1ccc2c(c1)OCO2)c1cccc2nsnc12`, -5.4% (inactive); that for `Cc1ccc(-c2nn(-c3ccccc3)cc2/C=C2\SC(=S)N(CCCCCC(=O)O)C2=O)o1`, 14.7% (inactive). Regarding `CC1CCCCN1S(=O)(=O)CCNC(=O)c1ccccc1` (stereo unspecified), the inhibition is 8.6% (inactive). Take `COc1ccccc1CCNC(=O)c1c(C)nn(CC(C)C)c1Cl`: the inhibition is 6.5% (inactive).

Turning to `C=CCNC(=S)NNC(=O)COc1c(Cl)cc(Cl)cc1Cl`, the inhibition was 2.2% (inactive). With `Cc1cccc(-c2nc(CS(=O)CC(=O)NC(C)CCc3ccccc3)c(C)o2)c1` (stereo unspecified), the inhibition was -5% (inactive).

Regarding `Cn1c(SCC(=O)Nc2ccc(N3CCOCC3)cc2)nnc1C(F)(F)F`, the inhibition was -6.7% (inactive). The result for `CC(C)OC(=O)c1cc(NC(=O)C2C3CCC(O3)C2C(=O)O)cc(C(=O)OC(C)C)c1` (stereo unspecified) reads 7.3% (inactive); that for `O=C1N[C@@H](Cc2ccccc2)C(=O)N2[C@H]1C[C@]1(Br)c3ccccc3N(S(=O)(=O)c3ccccc3)[C@H]21`, 5.7% (inactive). The result for `Cc1ccc(CNC(=O)C2CCCN2S(=O)(=O)c2ccc3c(c2)C(C)(C)C(=O)N3C)cc1` (stereo unspecified) reads -1% (inactive); that for `O=C1N[C@H](Cc2ccccc2)C(=O)N[C@H]1Cc1cn(S(=O)(=O)c2ccccc2)c2ccccc12`, -8% (inactive). The result for `CCN(c1ccccc1)S(=O)(=O)c1ccc2[nH]c(=O)[nH]c2c1` reads 52.1% (active).

In general, inhibition refers to the relative decrease from the control value, in per cent.
